The text below walks through data of ChEMBL document CHEMBL3433997, “St. Jude Leishmania screening dataset” (2016).

In the first test the target is Solute carrier family 2, facilitated glucose transporter member 1 (Homo sapiens) (UniProt P11166). In words: ST_JUDE_LEISH: Cytotoxicity at 2uM final concentration against transgenic Leishmania Mexicana promastigotes LmGLUT1 that are glucose transport deficient and complemented with the human glucose transporter GLUT1. Activity is measured by DNA content using SYBR green in vitro. It is filed as functional.
Sequence of Solute carrier family 2, facilitated glucose transporter member 1 (Homo sapiens) (P11166 whole entry): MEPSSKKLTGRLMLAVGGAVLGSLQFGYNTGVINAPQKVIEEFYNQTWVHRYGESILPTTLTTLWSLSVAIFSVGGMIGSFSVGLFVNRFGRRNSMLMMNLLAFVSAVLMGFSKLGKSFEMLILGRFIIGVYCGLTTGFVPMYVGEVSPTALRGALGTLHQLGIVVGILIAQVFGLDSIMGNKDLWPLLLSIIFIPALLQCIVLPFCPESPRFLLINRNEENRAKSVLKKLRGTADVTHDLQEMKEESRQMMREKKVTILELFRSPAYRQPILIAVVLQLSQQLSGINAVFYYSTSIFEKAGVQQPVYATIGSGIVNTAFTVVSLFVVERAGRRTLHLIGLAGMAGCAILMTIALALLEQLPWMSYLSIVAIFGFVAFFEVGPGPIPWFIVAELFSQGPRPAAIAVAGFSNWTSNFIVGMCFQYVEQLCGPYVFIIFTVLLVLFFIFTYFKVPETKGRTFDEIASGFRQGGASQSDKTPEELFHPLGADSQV
A word on the inhibition: it is the drop in the measured response relative to a control, in per cent. With `COc1cc(C)c(C(O)CNC(C)CCc2ccccc2)cc1C` (stereo not given), the inhibition amounted to 2.16%.
Same read-out and setting: the value for `Cc1cc(CNCCCCCCNCc2ccc(Cl)cc2)ccc1O` was 9.89%; that for `Cc1ccc(NC(=O)c2ccc3ncccc3c2)cc1OC1CCN(CCC(C)C)CC1` was 3.07%.
For the molecule `Cc1cccc2nc(-c3ccc(-c4cccc(CNCc5cnn(-c6ccccc6)n5)c4)s3)[nH]c12`, the inhibition is 3.52%.
In the case of `O=C(Nc1nc2cc(S(=O)(=O)NCCCN3CCOCC3)ccc2n1CCCn1ccnc1)c1ccc(Cl)cc1`, the inhibition amounted to 5.51%.
For `CCOC(=O)c1cncc(/C=C/c2cc(C)cnc2N)c1`, the inhibition worked out at 5.82%.
On to `N#Cc1ccc2c(c1)CCN(CCC1CCC(NC(=O)/C=C/c3cccc4cc[nH]c34)CC1)CC2` (stereo not given), for which the inhibition was found to be 8.95%.
As for `CN1CCN(Cc2cc(NC(=O)c3ccc(-c4ccc(Cl)cc4Cl)cc3)ccc2-c2ccccc2)CC1`, the inhibition worked out at 6.54%.
`Nc1oc2c(CN3CCCCCC3)c(O)ccc2c(=O)c1-c1nc2ccccc2s1`: the inhibition was -1.92%.
Regarding `O=C(Nc1cc(Cl)ccc1-n1cncn1)C1(c2ccccc2)CC1`, the inhibition is 2.59%.
On the same count and under the same terms, next, `O=c1cc(NCCC(CNCCc2ccccc2)NCc2cc(Br)cc(Br)c2)[nH]c2ccccc12` (stereo not given): -5.14%.
Same read-out and setting: next, `CCOc1c(N2CCN(CCCCNC(=O)c3ccc(NC(=O)c4ccc(Cl)cc4)cc3)CC2)ccc2ccccc12`: 0.72%.
On the same count and under the same terms, the value for `CC(C)c1ccc2c(c1)c(SC(C)(C)C)c(CC(C)(C)C#N)n2Cc1ccc(Cl)cc1` was 3.18%; that for `CCCNc1nc(Nc2ccccc2C)nc2ccccc12` was 38.1%.
Turning to `Cc1csc2nc(-c3ccccn3)nc(Nc3ccncn3)c12`, the inhibition was 1.73%.
Same read-out and setting: next, `COc1cc2c(cc1OCCN1CCC(N3CCCCC3)CC1)N(C(=O)/C=C/c1ccccc1OC(F)(F)F)CC2`: 2.32%.
Same read-out and setting: next, `CC(C)Oc1ccc(C=CC(=O)Nc2noc3ccccc23)cc1`: 2.56%.
Consider `CC(=NNC(N)=O)C1=C(O)C(c2ccccc2)N(C2CCCCC2)C1=O` (stereo not given), for which the inhibition is -0.44%.
On the same count and under the same terms, the value for `N=C(N)Nc1nc(-c2cccc(NC(=O)NCc3cccc4ccccc34)c2)cs1` was 1.1%; that for `O=C1C(c2ccccc2)=C(Nc2cccc(OC(F)(F)C(F)F)c2)c2ccccc21` was 5.8%.
As to `O=C(NC(c1ccccc1)c1ccc2cccnc2c1O)c1ccccc1` (stereo not given), the inhibition was 4.04%.
Turning to `c1ccc(CCNCc2ccc(-c3ccc(CNCc4ccc5c(c4)OCO5)cc3)nc2)cc1`, the inhibition stood at 2.48%.
The same measure, in the same setting: next, `N#Cc1ccc(-c2ccc(C(=O)NCCCCN3CCC(c4ccc5c(c4OCc4ccncc4)CCCC5)CC3)cc2)cc1`: 0.21%; `CN(C)CCOc1ccc(-n2c(-c3nonc3N)nc3cncc(-c4ccc(F)cc4)c32)cc1`: 3.17%.
`CC(C)Oc1ccc2c(c1)OC(c1ccccc1)(C(F)(F)F)NC2=O` (stereo not given): the inhibition stood at 14.6%.
Same read-out and setting: next, `Cc1cccc2nc(-c3cccc(-c4ccc(NC(=O)Nc5ccc(Cl)cc5)cc4)c3)[nH]c12`: 4.43%.
For `Cc1cc(N[C@@H](Cc2ccccc2)C(=O)NCc2cccs2)nc(NCCc2ccccn2)n1`, the inhibition was 6.58%.
On the same count and under the same terms, the value for `NS(=O)(=O)c1ccc(CNc2ccc3ncc(-c4ccc(OC(F)(F)F)cc4)n3n2)cc1` was 4.71%.
Same read-out and setting: next, `Cc1cccc2nc(-c3ccc(-c4cccc(CN5CCN(CCN6CCOCC6)CC5)c4)s3)[nH]c12`: 0.45%.
Still for that read-out and setting: next, `O=C(Nc1ccc(-c2ccc(-c3nc4ccccc4[nH]3)s2)cc1)c1ccncc1`: 12.7%.
On to `CSc1ccc2nccc(Nc3ccc(Oc4ccccc4)cc3)c2c1`, for which the inhibition amounted to 5.73%.
On the same count and under the same terms, the value for `CCCCCCn1c(Sc2ccc(C#N)c([N+](=O)[O-])c2)nnc1-c1cccs1` was 5.52%; that for `CCCN(CCC)C(=O)c1cc(C(=O)N[C@@H](Cc2ccccc2)[C@H](O)CNCc2cccc(OC)c2)cc(N2CCCCS2(=O)=O)c1` was 4.58%; that for `O=S(=O)(NC1CCN(c2ccnc3cc(Cl)ccc23)C1)c1ccc(C(F)(F)F)cc1` (stereo not given) was 1.91%.
Same read-out and setting: the value for `OC(c1ccc2ccccc2c1)C1CN(CCc2ccccc2)CCC1(O)c1ccccc1` (stereo not given) was 0.49%.
As for `CS(=O)(=O)c1ccc(-c2cnc(N)c(-c3ccc(O)cc3)c2)cc1`, the inhibition was 2.19%.
`CCOC(=O)c1cn(CC)c2cc(OCc3ccccc3)ccc2c1=O`: the inhibition came to 0.45%.
For the molecule `COc1ccc2[nH]c3ccccc3c(=O)c2c1`, the inhibition was -0.87%.
Regarding `COc1cccc(-c2csc(C(=O)NC3CCCCN(Cc4ccc(C(C)(C)C)cc4)C3)c2)c1` (stereo not given), the inhibition came out at 4.84%.
On to `N#Cc1ccc2[nH]cc(-c3cn4cc(SC5CCCC5)ccc4n3)c2c1`, for which the inhibition is 0.43%.

The next test has as its target Hexose transporter 1 (Plasmodium falciparum) (UniProt O97467). The experiment in a line: ST_JUDE_LEISH: Cytotoxicity at 2uM final concentration against transgenic Leishmania Mexicana promastigotes LmPfHT that are glucose transport deficient and complemented with the Plasmodium falciparum hexose transporter. Activity is measured by DNA content using SYBR green in vitro. It is filed as functional.
As to `COc1cc(C)c(C(O)CNC(C)CCc2ccccc2)cc1C` (stereo not given), the inhibition is 2.83%.
Consider `Cc1cc(CNCCCCCCNCc2ccc(Cl)cc2)ccc1O`, for which the inhibition is 7.77%.
As to `Cc1ccc(NC(=O)c2ccc3ncccc3c2)cc1OC1CCN(CCC(C)C)CC1`, the inhibition came out at 2.35%.
Same read-out and setting: next, `Cc1cccc2nc(-c3ccc(-c4cccc(CNCc5cnn(-c6ccccc6)n5)c4)s3)[nH]c12`: 2.05%.
Same read-out and setting: next, `O=C(Nc1nc2cc(S(=O)(=O)NCCCN3CCOCC3)ccc2n1CCCn1ccnc1)c1ccc(Cl)cc1`: 5.43%.
Regarding `CCOC(=O)c1cncc(/C=C/c2cc(C)cnc2N)c1`, the inhibition was 8.59%.
Same read-out and setting: the value for `N#Cc1ccc2c(c1)CCN(CCC1CCC(NC(=O)/C=C/c3cccc4cc[nH]c34)CC1)CC2` (stereo not given) was 9.87%; that for `CN1CCN(Cc2cc(NC(=O)c3ccc(-c4ccc(Cl)cc4Cl)cc3)ccc2-c2ccccc2)CC1` was 2.47%; that for `Nc1oc2c(CN3CCCCCC3)c(O)ccc2c(=O)c1-c1nc2ccccc2s1` was 6.76%.
In the case of `O=C(Nc1cc(Cl)ccc1-n1cncn1)C1(c2ccccc2)CC1`, the inhibition is 6.43%.
On the same count and under the same terms, the value for `O=c1cc(NCCC(CNCCc2ccccc2)NCc2cc(Br)cc(Br)c2)[nH]c2ccccc12` (stereo not given) was -3.71%; that for `CCOc1c(N2CCN(CCCCNC(=O)c3ccc(NC(=O)c4ccc(Cl)cc4)cc3)CC2)ccc2ccccc12` was 0.48%; that for `CC(C)c1ccc2c(c1)c(SC(C)(C)C)c(CC(C)(C)C#N)n2Cc1ccc(Cl)cc1` was 0.69%.
With `CCCNc1nc(Nc2ccccc2C)nc2ccccc12`, the inhibition amounted to 33.5%.
On to `Cc1csc2nc(-c3ccccn3)nc(Nc3ccncn3)c12`, for which the inhibition stood at 3.39%.
The same measure, in the same setting: next, `COc1cc2c(cc1OCCN1CCC(N3CCCCC3)CC1)N(C(=O)/C=C/c1ccccc1OC(F)(F)F)CC2`: 5.04%; `CC(C)Oc1ccc(C=CC(=O)Nc2noc3ccccc23)cc1`: 3.16%.
The same measure, in the same setting: next, `CC(=NNC(N)=O)C1=C(O)C(c2ccccc2)N(C2CCCCC2)C1=O` (stereo not given): -0.08%.
Still for that read-out and setting: the value for `N=C(N)Nc1nc(-c2cccc(NC(=O)NCc3cccc4ccccc34)c2)cs1` was -0.38%.
With `O=C1C(c2ccccc2)=C(Nc2cccc(OC(F)(F)C(F)F)c2)c2ccccc21`, the inhibition was 4.03%.
For the molecule `O=C(NC(c1ccccc1)c1ccc2cccnc2c1O)c1ccccc1` (stereo not given), the inhibition stood at 6.18%.
Take `c1ccc(CCNCc2ccc(-c3ccc(CNCc4ccc5c(c4)OCO5)cc3)nc2)cc1`: the inhibition is -1.05%.
The same measure, in the same setting: the value for `N#Cc1ccc(-c2ccc(C(=O)NCCCCN3CCC(c4ccc5c(c4OCc4ccncc4)CCCC5)CC3)cc2)cc1` was 3.1%; that for `CN(C)CCOc1ccc(-n2c(-c3nonc3N)nc3cncc(-c4ccc(F)cc4)c32)cc1` was 3.94%.
Same read-out and setting: next, `CC(C)Oc1ccc2c(c1)OC(c1ccccc1)(C(F)(F)F)NC2=O` (stereo not given): 12.2%; `Cc1cccc2nc(-c3cccc(-c4ccc(NC(=O)Nc5ccc(Cl)cc5)cc4)c3)[nH]c12`: 5.13%; `Cc1cc(N[C@@H](Cc2ccccc2)C(=O)NCc2cccs2)nc(NCCc2ccccn2)n1`: 3.27%.
`NS(=O)(=O)c1ccc(CNc2ccc3ncc(-c4ccc(OC(F)(F)F)cc4)n3n2)cc1`: the inhibition stood at 4.62%.
Still for that read-out and setting: the value for `Cc1cccc2nc(-c3ccc(-c4cccc(CN5CCN(CCN6CCOCC6)CC5)c4)s3)[nH]c12` was -1.04%.
For the molecule `O=C(Nc1ccc(-c2ccc(-c3nc4ccccc4[nH]3)s2)cc1)c1ccncc1`, the inhibition came to 8.04%.
`CSc1ccc2nccc(Nc3ccc(Oc4ccccc4)cc3)c2c1`: the inhibition was 6.24%.
The same measure, in the same setting: the value for `CCCCCCn1c(Sc2ccc(C#N)c([N+](=O)[O-])c2)nnc1-c1cccs1` was 6.91%; that for `CCCN(CCC)C(=O)c1cc(C(=O)N[C@@H](Cc2ccccc2)[C@H](O)CNCc2cccc(OC)c2)cc(N2CCCCS2(=O)=O)c1` was 5.76%; that for `O=S(=O)(NC1CCN(c2ccnc3cc(Cl)ccc23)C1)c1ccc(C(F)(F)F)cc1` (stereo not given) was 1.67%.
Turning to `OC(c1ccc2ccccc2c1)C1CN(CCc2ccccc2)CCC1(O)c1ccccc1` (stereo not given), the inhibition was -3.49%.
Turning to `CS(=O)(=O)c1ccc(-c2cnc(N)c(-c3ccc(O)cc3)c2)cc1`, the inhibition was found to be 1.67%.
Still for that read-out and setting: the value for `CCOC(=O)c1cn(CC)c2cc(OCc3ccccc3)ccc2c1=O` was 0.36%.
Same read-out and setting: next, `COc1ccc2[nH]c3ccccc3c(=O)c2c1`: 0.99%; `COc1cccc(-c2csc(C(=O)NC3CCCCN(Cc4ccc(C(C)(C)C)cc4)C3)c2)c1` (stereo not given): 7.61%.
On the same count and under the same terms, the value for `N#Cc1ccc2[nH]cc(-c3cn4cc(SC5CCCC5)ccc4n3)c2c1` was 1.11%.
